Measured values: PubChem BioAssay (NCI)
Compounds without any hit were thinned out: in the full panel of roughly 83,000, 20% have a hit.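 A percent growth of 40 corresponds to 60% growth inhibition; 0 means no net growth; -100 means all cells died. Active threshold: below 10.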 Values without a mark were called inactive. Active and inactive are the calls of the source.

Test system: IGROV1 ovarian
Experiment: NCI-60 one-dose screen, 48 h (100 = growth as untreated, 0 = no growth, -100 = all killed)
Details: 10 µM unless noted

| SMILES | growth |
| --- | --- |
| COc1ccc(-c2cn(-c3cccc(C(=O)/C=C/c4ccc(O)c(OC)c4)c3)c(=O)[nH]2)cc1 | -32.8% (active) |
| Cc1ccccc1N1C(c2ccccc2)=NNC12C=CC(=O)c1c(O)cccc12 (centres undefined) | 93.2% |
| COc1cc(Nc2ccnc3ccc(Br)cc23)cc(OC)c1OC | 38.2% |
| CN1CCN(Cc2ccc(NC(=O)c3cncc(C#Cc4ccc(N)nc4)c3)cc2C(F)(F)F)CC1 | -18.2% (active) |
| COc1ccc(Sc2[nH]c(C=O)c3ccccc23)cc1 | 73.1% |
| COCCOCCOCc1n(Cc2ccc3ccccc3n2)c2ccccc2[n+]1Cc1ccc2ccccc2c1 | -9.44% (active) |
| COc1ccc(C2C3CCc4ccccc4C3=NN2C(=O)c2cc(OC)c(OC)c(OC)c2)cc1O (centres undefined) | 46.6% |
| O=c1[nH]cnc2nc[nH]c12 | 109% |
| CC(=O)O[C@H]1[C@H](CC#CC#CC[C@@H]2C[C@]3(C)[C@H]4CC=C5[C@H]6[C@@H](C)[C@H](C)CC[C@]6(C(=O)NCCN(CCN)CCN)CC[C@@]5(C)[C@]4(C)CC[C@H]3C(C)(C)[C@H]2OC(C)=O)C[C@]2(C)[C@H]3CC=C4[C@H]5[C@@H](C)[C@H](C)CC[C@]5(C(=O)NCCN(CCN)CCN)CC[C@@]4(C)[C@]3(C)CC[C@H]2C1(C)C | 62.3% |
| Fc1ccc2nc(-c3ccc(-c4noc(-c5ccc(Cl)cc5)n4)cc3)[nH]c2c1 | 115% |
| CCNS(=O)(=O)c1ccc(C)cc1 | 98.3% |
| OC(c1cc(-c2ccc(C(F)(F)F)cc2)nc(-c2ccc(C(F)(F)F)cc2)c1)C1CCCCN1 (centres undefined) | -65.2% (active) |
| CC1(C)C(N(O)C(=O)Nc2ccc(Cl)cc2)N(c2ccc(Cl)cc2)C(=O)N1CC(=O)N/N=C/C=C/c1ccc([N+](=O)[O-])o1 (centres undefined) | -5.58% (active) |
| Cc1cc(N=Nc2ccc(-c3ccc(N=Nc4ccc(O)c(C(=O)O)c4)cc3)cc2)c(N)c(N=Nc2ccc(C(=O)O)cc2)c1N | 83.3% |
| NC(N)=N/N=C\c1cccc(OCc2ccccc2)c1 | 74.7% |
| CNC(=O)c1ccccc1Sc1ccc2c(/C=C/c3ccccn3)n[nH]c2c1 | 23.1% |
| CC(=O)c1c(C)nc(-c2cc(C)cc(Cl)c2)nc1-c1cccc(Oc2ccccc2)c1 | 77.7% |
| CCN(CC)Cc1cc(Nc2nc(NC3CCC(N(C)C)CC3)c3ccccc3n2)ccc1OC (centres undefined) | 82.4% |
| Cc1nc2c(-c3cnc(N)nc3)nc(N3CCOCC3)nc2n1C(C)C | -24.7% (active) |
| C[C@@H]1C[C@H](N)C[C@H](c2ccncc2NC(=O)c2ccc(F)c(-c3c(F)cccc3F)n2)C1 | 46.5% |

| SMILES | growth |
| --- | --- |
| Nc1nonc1-c1nc2ccccc2n1Cc1ccc(F)cc1 | 48.7% |
| C=CC[C@]1(O)CC[C@H]2[C@@H]3CCc4cc(O)ccc4[C@H]3CC[C@@]21C | 109% |
| [Ag].[Ag].[NH-]S(=O)(=O)c1ccc(N=Nc2cc(N=Nc3ccc(S([NH-])(=O)=O)cc3)c3c(NC(=O)C(Cl)Cl)cccc3c2OC(=O)C(Cl)Cl)cc1.[c-]1nccs1.[c-]1nccs1 | 76.2% |
| CCCCCCCCCCCCCCC(C(=O)OCC)C(=O)OCC | 103% |
| CN(C)c1ccc(C(c2ccccc2)c2ccc(N(C)C)cc2)cc1 | 113% |
| Cc1n(Cc2ccc3ccccc3n2)cc[n+]1Cc1ccc2ccccc2c1 | 5.65% (active) |
| FC(F)(F)c1ccc(/C=N/Nc2nnc3n2N=C(c2ccc(Cl)cc2)CS3)cc1 | 49.2% |
| CS(=O)(=O)Nc1cc(-c2cc3ncc(C#N)c(Nc4ccc(Oc5ccccc5)c(Cl)c4)c3s2)cnc1Cl | 11% |
| Cc1cc(C)c2c(n1)sc1c(Nc3ccc(O)cc3)ncnc12 | 68.2% |
| c1ccc(C2=Nc3ccccc3SC2)cc1 | 88.6% |
| COc1cc2c(cc1OCCCOc1cc3c(cc1OC)C(=O)N1CCC[C@H]1C=N3)C=CC(C)(C)O2 | 92.1% |
| O=[N+]([O-])c1cccc(N=C(Nc2cccc([N+](=O)[O-])c2)c2ccccc2)c1 | 84.4% |
| C=CCn1c(C)nc2cc(Nc3nc(N4CCOCC4)nc4nc[nH]c34)ccc21 | 72.9% |
| C=C1NC(=O)C(C(C)CC)NC(=O)C2CSCC(NC(=O)CCC(=O)O)C(=O)NC(Cc3ccccc3)C(=O)NC(C)C(=O)NC(CC(C)CC)C(=O)NC(C(=O)NC(Cc3ccccc3)C(=O)N3CCCC3C(=O)N2)C(C)OC(=O)C(CO)NC(=O)C(C(O)COC)N(C)C(=O)C(C(C)C)NC(=O)C(CC(C)CC)NC1=O (centres undefined) | 30.9% [6 µM] |
| COc1ccc(-c2nc(-c3cc(OC)cc(OC)c3)[nH]c2-c2ccc(OC)cc2)cc1 | 71.7% |
| N#Cc1nc(-c2cccc(Br)c2)cc(-c2ccc(Nc3nc(N4CCCCC4)nc(N4CCCCC4)n3)cc2)c1N | -45.4% (active) |
| NC(N)=N/N=C\c1ccc(OCc2ccccc2)cc1 | 77.7% |
| CCN(CC)CCC(CNc1ccnc2cc(Cl)ccc12)c1ccc(O)cc1 (centres undefined) | 78.1% |
| COS(=O)(=O)CCN(CCOS(C)(=O)=O)S(C)(=O)=O | 105% |
